Compounds without any hit were thinned out: in the full panel of roughly 83,000, 20% have a hit.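 48-hour exposure, single concentration, 96-well plates; percent growth endpoint where 0 means no net growth. Active: below 10.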 Activity calls are given as the source filed them.
What follows are molecules tested on EKVX NSCLC (assay: NCI-60 one-dose screen, 48 h (100 = growth as untreated, 0 = no growth, -100 = all killed)). Settings: 10 µM unless noted.
Description: Growth inhibition of the EKVX human Non-Small Cell Lung tumor cell line is measured as a screen for anti-cancer activity. Cells are grown in 96 well plates and exposed to the test compound for 48 hours. Compounds are tested at a single concentration, which is 10^-5 M for most compounds. The reported endpoint is percent growth (GI% or GIPRCNT), where numbers from 0 - 100% represent growth inhibition, and numbers from -100% - 0 represent cell death. For example, a value of 40 represents 60% growth inhibition. A value of 0 means no net growth occurred over the course of the experiment. A value of -40 indicates 40% of cells at the beginning of the experiment died by the end of the experiment. A value of -100 means all cells are dead at the end of the experiment.
NCI-60 Human Tumor Cell Lines Screen was performed using the standard one-dose NCI protocol, which is described in more detail at https://dtp.cancer.gov/discovery_development/nci-60/default.htm.
Compounds with GIPRCNT values below 10 were considered active. Activity score was based on GIPRCNT using the following formula: […]
Score is 0 for GIPRCNT values of 100 or above, 50 for GIPRCNT values of 0, and 100 for GIPRCNT values of -100.
With O=c1[nH][nH]c(-c2ccc(F)cc2)c1-c1nc2ccccc2s1 the growth was 90.1% (inactive).
With Cc1ccc2c(n1)C(=O)C(Cl)=C(Nc1ccc(C)c(C)c1)C2=O the growth was 52.6% (inactive).
With CNC(=O)c1cc(N2CCc3cc(NC(=O)Nc4ccc(N5CCOCC5)c(C(F)(F)F)c4)ccc32)ccn1 the growth was 59.6% (inactive).
C/C(=C(/C)C1CC1CCNC1CCC(NC(=O)OC(C)(C)C)CC1)c1ccccc1 (stereo not given) was tested, and the growth was 73.7% (inactive).
Clc1cccc(/C=N/Nc2nc(N/N=C/c3cccc(Cl)c3)nc(N3CCOCC3)n2)c1 was tested, and the growth was 72.2% (inactive).
CCCCCN1C(=O)/C(=c2\sc3n(c2=O)C2C(NN=3)N(CC)C(=O)N2CC)c2cccc(C)c21 (stereo not given) was tested, and the growth was 56.2% (inactive).
With CCOC(=O)c1c(NCC(=O)Nc2cccc([N+](=O)[O-])c2)sc(C(C)=O)c1C the growth was 0.605% (active).
For Cn1cc(-c2nn3cc(-c4ccncc4)nc3s2)c2cc(F)ccc21, the growth was 72.9% (inactive).
For Brc1ccc(-c2cc(-c3ccc4c(c3)OCCO4)n[nH]2)s1, the growth was 48.4% (inactive).
For C=C1CCc2nc(SCC(=O)O)ccc2N1, the growth was 101% (inactive).
With O=C(CCCCCCNC(=O)c1csc(Br)n1)NO the growth was 53.3% (inactive).
For CCN(CC)c1ccc(/C=N/NC(=O)c2ccc(NS(C)(=O)=O)cc2)cc1, the growth was 22.4% (inactive).
COc1ccc(C(=NNS(=O)(=O)c2ccc(C)cc2)c2ccccc2)cc1OC was tested, and the growth was 95.4% (inactive).
For CSc1ccc(/C(=N/N=C(N)N)c2ccc(F)cc2)cc1, the growth was 36.6% (inactive).
With CCN(CC)S(=O)(=O)c1ccc(-c2nc(C(Cl)Cl)nc3cc(-c4ccc(F)cc4)nn23)cc1 the growth was 32% (inactive).
With CN1CCN(c2ccc(Nc3nc(NCCNC(=O)c4ccc(F)cc4)c4sccc4n3)cc2)CC1 the growth was 92.7% (inactive).
CC(=O)OC[C@@]12Oc3c(cccc3-c3ccc(O)c4c3O[C@]3(COC(C)=O)C(=C4O)C(=O)C[C@H](C)[C@@H]3OC(C)=O)C(O)=C1C(=O)C[C@H](C)[C@@H]2OC(C)=O was tested, and the growth was 16.4% (inactive).
For N#Cc1c(-c2cccs2)cc(-c2cnccn2)nc1SCC(=O)N/N=C/c1ccccc1, the growth was 56.2% (inactive).
In the case of Cc1ccc(C(=O)CSc2nc3ccccc3c(=O)n2C)cc1, the growth is reported as 71.5% (inactive).
C#C[C@]1(O)CC[C@H]2[C@@H]3CC=C4c5sc(Nc6ncccc6C)nc5CC[C@]4(C)[C@H]3CC[C@@]21C was tested, and the growth was -10.6% (active).
For C/C(=N/N)c1nnn(-c2ccc(Br)cc2)c1C, the growth was 99.5% (inactive).
Cc1ccc(/C(N)=N/C(N)=N/c2nc3ccccc3s2)cc1 was tested, and the growth was 67.7% (inactive).
CCOC(=O)c1cnc2c(-c3ccc(Cl)c(Cl)c3)cnn2c1 was tested, and the growth was 81.3% (inactive).
Cc1ccc(-c2csc(N/N=C/c3cccs3)n2)cc1 was tested, and the growth was 65.2% (inactive).
With O=C1C(N2CCN(c3ccccc3)CC2)=C(Cl)C(=O)c2ncccc21 the growth was 101% (inactive).
With CNC(=O)c1cc(N2CCc3cc(NC(=O)Nc4ccc(N5CCN(C)CC5)c(C(F)(F)F)c4)ccc32)ccn1 the growth was 82.3% (inactive).
For CCOc1cccc(/C(N)=N/C(N)=N/c2nc3ccccc3s2)c1, the growth was 73.3% (inactive).
With CC1CCN(CC(=O)Nn2c(COc3ccccc3)nc3ccccc3c2=O)CC1 the growth was 86.1% (inactive).
In the case of COc1ccccc1/C=C1\Oc2ccc(O)c(O)c2C1=O, the growth is reported as 78.5% (inactive).
CN(C)S(=O)(=O)c1ccc(-c2nc(C(Cl)Cl)nc3cc(-c4ccccc4)nn23)cc1 was tested, and the growth was 80% (inactive).
With C#CCn1cc(/C=N/Nc2nc(-c3ccc(Br)cc3)cs2)c2ccccc21 the growth was 63.9% (inactive).
In the case of COc1cc(C(=O)c2cc(C(C)=O)c3ccc(C)cn23)cc(OC)c1OC, the growth is reported as 46.5% (inactive).
In the case of CCn1c2ccc(/C=N/N(C)S(=O)(=O)CCN(C)C)cc2c2cc(/C=N/N(C)S(=O)(=O)CCN(C)C)ccc21, the growth is reported as 94.7% (inactive).
For CN1CCN(Cc2ccc(NC(=O)c3cncc(C#Cc4cnc5ccc(OC6CCOCC6)nn45)c3)cc2C(F)(F)F)CC1, the growth was -73.8% (active).
With O=S(=O)(Oc1ccc(-c2cn3ccsc3n2)cc1)c1cccc(C(F)(F)F)c1 the growth was 94.3% (inactive).
With CC(C)(C)c1cc(NC(=O)Nc2ccc(-c3cn4c5c(sc4n3)CCc3cn(CCCN4CCCCC4)cc3-5)cc2)no1 the growth was -80.5% (active).
For Clc1cccc(/C=N/Nc2nc(N/N=C/c3cccc(Cl)c3)nc(N3CCCCC3)n2)c1, the growth was 78.4% (inactive).
With CC(=O)Nc1ccccc1-c1nc2ccccc2s1 the growth was 96.1% (inactive).
With Cc1ccc2c(n1)C(=O)C(Cl)=C(Nc1cccc(C(=O)OC(C)(C)C)c1)C2=O the growth was 86.3% (inactive).
O=C(/C=C/Nc1ccc(S(=O)(=O)Nc2ncccn2)cc1)c1ccc(N=Cc2c(O)[nH]c3ccccc23)cc1 was tested, and the growth was 103% (inactive).

From PubChem BioAssay (NCI)
